Measurements: PubChem BioAssay AID1159580 (chemical genetic matrix, 2015)
“And” between values parts separate entries of the source, which are not always exact repeats. Equal values may be shown once. About 2,000 (36%) of roughly 5,500 compounds were called active. Roughly 18% stayed inconclusive and do not appear here. No stated cut-off is given here; in the data, active means normalized growth mostly below about 0.91 (no sharp cut-off); inconclusive means no clear call, values can overlap the other calls; inactive means mostly above about 0.92. The list shows a part of the results.

Experiment: chemical genetic growth profiling, strain panel (AID 1159580);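 further: tested at 20 µM; growth read once vehicle control cultures reached saturation at 30 °C; 1 = growth at the plate median or of vehicle wells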
Settings: S. cerevisiae deletion strains, growth OD

Measured: normalized growth

CC1=CCc2c(cc3oc(C)cc(=O)c3c2O)OC1
0.756 (active) and 0.945 (inactive): locus YJL095W, strain BCK1, stronger effect = lower value
0.892 (active) and 0.959 (inactive): locus YHR030C, strain SLT2, stronger effect = lower value
inactive: locus YAL021C, strain ccr4, stronger effect = lower value 0.991 | locus YAL026C, strain drs2, stronger effect = lower value 0.964 | locus YAL030W, strain snc1, stronger effect = lower value 0.972 | locus YBL061C, strain skt5, stronger effect = lower value 0.971 | locus YBR009C, strain hhf1, stronger effect = lower value 0.954 | locus YBR021W, strain FUR4, stronger effect = lower value 0.856 | locus YBR023C, strain chs3, stronger effect = lower value 0.977 | locus YBR171W, strain sec66, stronger effect = lower value 0.94 | locus YBR229C, strain ROT2, stronger effect = lower value 0.98 | locus YBR231C, strain swc5, stronger effect = lower value 0.966 | locus YBR279W, strain paf1, stronger effect = lower value 0.982 | locus YCL011C, strain gbp2, stronger effect = lower value 0.929 | locus YCL016C, strain dcc1, stronger effect = lower value 0.982 | locus YCL029C, strain bik1, stronger effect = lower value 0.951 | locus YCL061C, strain MRC1, stronger effect = lower value 0.954 | locus YCL069W, strain vba3, stronger effect = lower value 0.954 | locus YCR088W, strain abp1, stronger effect = lower value 0.961 | locus YDL005C, strain med2, stronger effect = lower value 1 | locus YDL035C, strain GPR1, stronger effect = lower value 0.863 | locus YDL040C, strain nat1, stronger effect = lower value 0.984 | locus YDL101C, strain DUN1, stronger effect = lower value 0.943 | locus YDL134C, strain PPH21, stronger effect = lower value 0.907 | locus YDL185W, strain tfp1, stronger effect = lower value 0.962 | locus YDR001C, strain nth1, stronger effect = lower value 0.949 | locus YDR069C, strain doa4, stronger effect = lower value 0.988 | locus YDR137W, strain rgp1, stronger effect = lower value 0.913 | locus YDR150W, strain NUM1, stronger effect = lower value 0.96 | locus YDR159W, strain sac3, stronger effect = lower value 1.02 | locus YDR297W, strain sur2, stronger effect = lower value 0.968 | locus YDR334W, strain swr1, stronger effect = lower value 0.965 | locus YDR335W, strain msn5, stronger effect = lower value 0.987 | locus YDR388W, stronger effect = lower value 0.957 | locus YDR392W, strain spt3, stronger effect = lower value 0.893 | locus YEL003W, strain gim4, stronger effect = lower value 0.929 | locus YEL037C, strain rad23, stronger effect = lower value 0.96 | locus YEL061C, strain CIN8 (second series), stronger effect = lower value 0.966 | locus YEL061C, strain CIN8, stronger effect = lower value 0.952 | locus YER015W, strain faa2, stronger effect = lower value 0.975 | locus YER016W, strain bim1, stronger effect = lower value 0.985 | locus YER110C, stronger effect = lower value 0.933 | locus YER111C, strain swi4, stronger effect = lower value 0.967 | locus YER155C, strain BEM2 (second series), stronger effect = lower value 0.867 | locus YER155C, strain BEM2, stronger effect = lower value 0.96 | locus YER167W, strain BCK2, stronger effect = lower value 0.924 | locus YFR010W, strain ubp6, stronger effect = lower value 0.953 | locus YGL078C, strain dbp3, stronger effect = lower value 0.944 | locus YGL086W, strain mad1, stronger effect = lower value 0.934 | locus YGL167C, strain pmr1, stronger effect = lower value 0.979 | locus YGL173C, strain kem1, stronger effect = lower value 0.959 | locus YGL227W, strain vid30, stronger effect = lower value 0.964 | locus YGL240W, strain doc1, stronger effect = lower value 0.951 | locus YGL248W, strain PDE1, stronger effect = lower value 0.901 | locus YGL253W, strain hxk2, stronger effect = lower value 0.987 | locus YHR013C, strain ard1, stronger effect = lower value 0.924 | locus YHR027C, strain rpn1, stronger effect = lower value 0.984 | locus YHR079C, strain IRE1, stronger effect = lower value 0.96 | locus YHR094C, strain hxt1, stronger effect = lower value 0.972 | locus YHR129C, strain ARP1, stronger effect = lower value 0.925 | locus YHR142W, strain chs7, stronger effect = lower value 0.888 | locus YHR200W, strain rpn10, stronger effect = lower value 0.921 | locus YIL073C, strain SPO22, stronger effect = lower value 0.909 | locus YIL125W, strain kgd1, stronger effect = lower value 0.964 | locus YIR030C, strain dcg1, stronger effect = lower value 0.969 | locus YJL092W, strain hpr5, stronger effect = lower value 0.956 | locus YJL095W, strain BCK1 (second series), stronger effect = lower value 0.98 | locus YJL115W, strain asf1, stronger effect = lower value 0.973 | locus YJL129C, strain trk1, stronger effect = lower value 0.912 | locus YJL134W, strain LCB3, stronger effect = lower value 0.978 | locus YJL154C, strain vps35, stronger effect = lower value 0.956 | locus YJL164C, strain tpk1, stronger effect = lower value 0.952 | locus YJL166W, strain qcr8, stronger effect = lower value 0.983 | locus YJL168C, strain set2, stronger effect = lower value 0.968 | locus YJR066W, strain TOR1, stronger effect = lower value 0.915
active: locus YAL013W, strain DEP1, stronger effect = lower value 0.886 | locus YDL074C, strain BRE1, stronger effect = lower value 0.703 | locus YDL192W, strain arf1, stronger effect = lower value 0.901 | locus YDR101C, strain arx1, stronger effect = lower value 0.887 | locus YDR162C, strain NBP2, stronger effect = lower value 0.738 | locus YDR195W, strain ref2 1.2 [resistant] | locus YDR318W, strain mcm21, stronger effect = lower value 0.885 | locus YDR502C, strain sam2, stronger effect = lower value 0.86 | locus YGR078C, strain PAC10, stronger effect = lower value 0.785 | locus YGR135W, strain pre9, stronger effect = lower value 0.802 | locus YGR229C, strain SMI1, stronger effect = lower value 0.679 | locus YGR252W, strain gcn5, stronger effect = lower value 0.741 | locus YHR079C, strain IRE1 (second series), stronger effect = lower value 0.91 | locus YIL066C, strain RNR3, stronger effect = lower value 0.858 | locus YJL187C, strain SWE1 (second series), stronger effect = lower value 0.867 | locus YJR043C, strain POL32, stronger effect = lower value 0.792
